Several values for one entry are separate records, joined by “and”; a condition that tells them apart may be missing. Equal values may be shown once. Inconclusive results are not listed. Activity calls are given as the source filed them. Unless noted, calls come from the whole dose curve; as a rule, active = well fitted curve in either direction with a large enough effect (not every such curve was filed as active); inconclusive = small, poorly fitted or top-dose-only effect, or another doubt; inactive = flat fitted curve, though single readings scatter.
How the values were obtained:
[1] = Stat Signaling Pathway (AID 446); settings: ME-180 (cervical carcinoma) SIE beta-lactamase reporter, IL-6 stimulated, 5 h; at 38 µM (top of the series) unless noted;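 note: ME-180 cervical cancer cells given 40 pM IL-6 alongside compound; SIE-controlled beta-lactamase reporter measured as 460/530 nm FRET emission ratio; % is set by controls: 0 for no effect and ±100 for the full control effect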
In short: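 Emission at 460 and 530 nm (excitation 405 nm) reports SIE-controlled beta-lactamase in ME-180 cells. Cells received compound with 40 pM IL-6 for 5 hrs at 37 C; data scaled between 300 pM IL-6 and 125 nM JAK-inhibitor controls.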

[2] = target: Glucocorticoid receptor (Homo sapiens) (UniProt P04150); test: GR-GFP Redistribution (AID 450;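 active = compounds whose dose series gives a full or clear partial fitted curve of increased nuclear translocation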; note: potency is the fitted concentration of half-maximal effect); settings: U2OS GR-GFP nuclear translocation, laser cytometry, 2 h
Sequence of Glucocorticoid receptor (Homo sapiens) (P04150 whole entry, looked up, the tested form may be a part): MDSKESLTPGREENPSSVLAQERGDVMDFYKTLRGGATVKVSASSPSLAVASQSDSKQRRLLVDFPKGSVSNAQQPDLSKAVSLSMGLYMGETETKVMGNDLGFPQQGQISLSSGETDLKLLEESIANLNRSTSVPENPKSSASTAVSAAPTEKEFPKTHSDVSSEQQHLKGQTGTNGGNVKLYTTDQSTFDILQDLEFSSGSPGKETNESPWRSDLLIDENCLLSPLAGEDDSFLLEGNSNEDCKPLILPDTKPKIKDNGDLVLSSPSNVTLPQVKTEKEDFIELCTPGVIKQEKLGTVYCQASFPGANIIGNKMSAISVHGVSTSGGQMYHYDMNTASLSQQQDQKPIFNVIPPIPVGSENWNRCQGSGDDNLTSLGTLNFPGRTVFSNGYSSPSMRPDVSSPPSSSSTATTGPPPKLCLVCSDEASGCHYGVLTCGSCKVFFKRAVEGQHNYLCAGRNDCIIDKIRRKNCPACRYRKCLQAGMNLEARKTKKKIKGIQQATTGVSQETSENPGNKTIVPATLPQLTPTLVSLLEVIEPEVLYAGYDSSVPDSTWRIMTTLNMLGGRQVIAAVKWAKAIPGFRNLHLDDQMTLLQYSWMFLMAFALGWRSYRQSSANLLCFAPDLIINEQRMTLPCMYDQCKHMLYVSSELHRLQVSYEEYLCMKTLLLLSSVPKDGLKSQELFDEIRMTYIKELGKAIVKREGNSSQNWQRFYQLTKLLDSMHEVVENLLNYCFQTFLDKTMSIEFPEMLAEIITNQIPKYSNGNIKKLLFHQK

[3] = target: Glucocorticoid receptor (Homo sapiens) (UniProt P04150); test: GR-EFC Redistribution (AID 451; calls by dose curve; note: potency is the fitted concentration of half-maximal effect); settings: CHO-K1 GR-EFC translocation, beta-gal luminescence, 2 h
In short: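 CHO-K1 cells expressing nuclear EA and GR-ED fragments of b-gal; compounds titrated up to 46 uM final, 2 h at 37 C. GR nuclear translocation read as complemented b-gal luminescence after 1 h RT detection.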

[4] = target: Mitogen-activated protein kinase 10 (Mus musculus) (UniProt Q61831); test: JNK3 AlphaScreen Assay (AID 530); settings: JNK3 lysate, c-Jun phosphorylation; series mostly up to 57.1 µM;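 note: kinase came from lysate of stimulated human HepG2 cells; signal reports phosphorylation of biotinylated GST-cJun 1-79 at Ser73 with 10 µM ATP; % is set by controls: 0 for no effect and ±100 for the full control effect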
In short: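 Activity was read by AlphaScreen after JNK3-containing HepG2 lysate (cytokine pre-activated) phosphorylated biotinylated GST-cJun with 10 uM ATP at room temperature. Phospho-Ser73 cJun antibody with Protein-A acceptor beads provided detection.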

[5] = Cell Viability - N2a (AID 540; active = well fitted curve in the direction sought with a large enough effect; an effect the other way counts as inactive or inconclusive;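 note: cells exposed to compound for 40 h at 37 °C; plate controls were DMSO alone for no effect and tamoxifen control for full effect; nearly all actives have a fitted effect of over 45% in size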); settings: N2a mouse neuroblastoma cell viability; series mostly up to 92.2 µM
Source text: NIH Chemical Genomics Center [NCGC]
NIH Molecular Libraries Screening Centers Network [MLSCN]
National Institutes of Environmental Health Sciences [NIEHS]
National Toxicology Program [NTP]
We have developed a 1536-well cell-based assay for quantitative high throughput screening (qHTS) against a number of cell lines to determine in vitro cytotoxicity of small molecules. This particular assay uses the N2a cell line which is derived from mouse neuroblastoma.
NCGC Assay Protocol Summary:
The CellTiter-Glo luminescent cell viability assay (Promega) is a homogeneous method to measure the number of viable cells in culture. The end point readout of this assay is based on quantitation of intracellular ATP, an indicator of metabolic activity, using the luciferase reaction. Luciferase catalyzes the oxidation of beetle Luciferin to oxyluciferin and light in the presence of ATP. […]
Using the CellTiter-Glo luminescent cell viability assay, the amount of cellular ATP was measured in the N2a cell line with complete culture medium following compound treatment for 40 hours. […] Library compounds were measured for their ability to cause acute toxicity in the cell line, as reflected by a decrease in intracellular ATP levels, in a concentration-dependent manner. […] AC50 values were determined from concentration-response data modeled with the standard Hill equation. […]
8. Detection; Luminescence; Viewlux plate reader […]

[6] = Cell Viability - NIH 3T3 (AID 541; active = well fitted curve in the direction sought with a large enough effect; an effect the other way counts as inactive or inconclusive;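 note: plate controls were DMSO alone for no effect and tamoxifen positive control for full effect; nearly all actives have a fitted effect of over 25% in size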); settings: NIH 3T3 cell viability, qHTS; series mostly up to 92.2 µM
In short: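 Cells seeded at 1000/well, rested 5 hr at 37 °C, then dosed and incubated 40 hr at 37 °C. CellTiter-Glo added, 20 min room temperature, luminescence read. AC50 by Hill fit.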

[7] = Cell Viability - HUV-EC-C (AID 542; active = well fitted curve in the direction sought with a large enough effect; an effect the other way counts as inactive or inconclusive; note: % is set by controls: 0 for no effect and ±100 for the full control effect; nearly all actives have a fitted effect of over 35% in size); settings: HUV-EC-C endothelial cell viability, qHTS; series mostly up to 92.2 µM
In short: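 Cells were seeded at 1000 per well and incubated 5 hr at 37 °C before compound addition. After 40 hr at 37 °C, CellTiter-Glo reagent was added for 20 min and luminescence read. AC50 values came from Hill-equation modelling.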

[8] = Cell Viability - H-4-II-E (AID 543; active = well fitted curve in the direction sought with a large enough effect; an effect the other way counts as inactive or inconclusive; note: % is set by controls: 0 for no effect and ±100 for the full control effect; nearly all actives have a fitted effect of over 35% in size); settings: H-4-II-E rat hepatoma viability; series mostly up to 92.2 µM
In short: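 Cells seeded at 1500 per well and rested 5 hr; compounds added; 40 hr incubation at 37 °C; CellTiter-Glo added, 20 min at room temperature; luminescence read. Hill-equation fits gave AC50.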

[9] = Cell Viability - SH-SY5Y (AID 544; active = well fitted curve in the direction sought with a large enough effect; an effect the other way counts as inactive or inconclusive;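 note: 0% = DMSO alone and -100% = 100 µM tamoxifen; nearly all actives have a fitted effect of over 55% in size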); settings: SH-SY5Y neuroblastoma cell viability; series mostly up to 92.2 µM
In short: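 Cells were plated at 1500 per well and allowed 5 hr at 37 °C. Compounds were added across a concentration range and incubated 40 hr at 37 °C. CellTiter-Glo was added for 20 min at room temperature before luminescence reading.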

[10] = Cell Viability - Renal Proximal Tubule (AID 545; active = well fitted curve in the direction sought with a large enough effect; an effect the other way counts as inactive or inconclusive;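 note: 0% = DMSO only and -100% = 100 µM tamoxifen; nearly all actives have a fitted effect of over 40% in size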); settings: renal proximal tubule cells viability, primary cells of rat origin; series mostly up to 91.7 µM
In short: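 Rat kidney proximal tubule cells, freshly isolated; 1000 cells/well, 5 hr settle, compound 40 hr 37 °C. CellTiter-Glo 20 min RT, luminescence read. AC50 by standard Hill fit.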

N[C@@H](Cc1c[nH]c2ccccc12)C(=O)O
inactive: activity, negative = inhibition [1] -9.87% | Potency [2] > 46 µM | Potency [3] > 46 µM | outcome [4]

N[C@H](C(=O)O)c1cc(O)cc(O)c1
inactive: activity, negative = inhibition [1] 9.71% | Potency [2] > 46 µM | Potency [3] > 46 µM | outcome [4]

Cc1nc2c(OCc3ccccc3)cccn2c1CC#N
inactive: activity, negative = inhibition [1] -13.9% | Potency [3] > 46 µM

c1ccc2nc(C3=NCCN3)ccc2c1
inactive: activity, negative = inhibition [1] 0.247% | Potency [2] > 46 µM | Potency [3] > 46 µM | outcome [4]

O=C(c1ccc2c(c1)OCCO2)N1CCCCC1
inactive: activity, negative = inhibition [1] 25% | Potency [2] > 46 µM | Potency [3] > 46 µM | outcome [4]

O=c1[nH]ccc2c(O)cccc12
inactive: activity, negative = inhibition [1] -2.82% | Potency [3] > 46 µM

NC(=O)c1ccccc1
inactive: activity, negative = inhibition [1] -35.6% | Potency [2] > 46 µM | Potency [3] > 46 µM | outcome [5] | outcome [6] | outcome [7] | outcome [8] | outcome [9] | outcome [10]

Nc1nc2ccc(Cl)cc2c2nc(-c3ccco3)nn12
inactive: activity, negative = inhibition [1] 3.22% | Potency [3] > 46 µM | outcome [4]

CNc1cc(NS(=O)(=O)c2ccc(N)cc2)nc(NC)n1
inactive: activity, negative = inhibition [1] 13.2% | Potency [3] > 46 µM

NC/C=C\C(=O)O
inactive: activity, negative = inhibition [1] 22.6% and 7.43% | Potency [2] > 46 µM | Potency [3] > 46 µM | outcome [4]

C=CCn1c(=O)c2c(nc(-c3ccc(S(=O)(=O)O)cc3)n2C)n(C)c1=O
inactive: activity, negative = inhibition [1] 20.8% | Potency [3] > 46 µM

COc1ccc(CCN(C)CCc2ccc(OC)c(OC)c2)cc1OC
inactive: activity, negative = inhibition [1] -14.4% | Potency [2] > 46 µM | Potency [3] > 46 µM | outcome [4]

Cc1ccc2c(c1)C(N1CCN(C)CC1)=Nc1cccnc1N2
inactive: activity, negative = inhibition [1] 0.822% | Potency [2] > 46 µM | Potency [3] > 46 µM | outcome [4]

O=c1onc2n1-c1cc(Br)ccc1OC2
inactive: activity, negative = inhibition [1] -16.1% | Potency [2] > 46 µM | Potency [3] > 46 µM | outcome [4]

CCCn1c(=O)c2c(ncn2C)n(CCC)c1=O
inactive: activity, negative = inhibition [1] 28.8% | Potency [3] > 46 µM

N#C/C(=C\c1ccc(O)c(O)c1)C(=O)NCCCNC(=O)/C(C#N)=C/c1ccc(O)c(O)c1
inactive: activity, negative = inhibition [1] -7.91% | Potency [3] > 46 µM

CCCCCCCC/C=C\CCCCCCCC(=O)NCCc1ccc(O)c(O)c1
inactive: activity, negative = inhibition [1] 0.267% | Potency [3] > 46 µM

[Li+]
inactive: activity, negative = inhibition [1] -7.38% | Potency [2] > 46 µM | Potency [3] > 46 µM | outcome [4]

C[C@H](NC(=O)/C(C#N)=C/c1ccc(O)c(O)c1)c1ccccc1
inactive: activity, negative = inhibition [1] -15.4% | Potency [3] > 46 µM

Cc1nc(N=Nc2ccc(S(=O)(=O)O)cc2S(=O)(=O)O)c(COP(=O)(O)O)c(C=O)c1O
inactive: activity, negative = inhibition [1] 5.69% | Potency [2] > 46 µM | Potency [3] > 46 µM | outcome [4]

O=C(O)C1=CCNCC1
inactive: activity, negative = inhibition [1] 16.7% | Potency [3] > 46 µM

Cc1cccc(C(=O)NCN2CCN(c3ccccc3C#N)CC2)c1
inactive: activity, negative = inhibition [1] -3.73% | Potency [3] > 46 µM

COc1ccc2c(c1)c(CC(=O)O)c(C)n2C(=O)c1ccccc1
inactive: activity, negative = inhibition [1] -19% | Potency [2] > 46 µM | Potency [3] > 46 µM | outcome [4]

O=C(O)c1cc2cc(F)ccc2[nH]1
inactive: activity, negative = inhibition [1] -0.809% [at 17.2 µM] | Potency [3] > 46 µM | outcome [4]

CC(=O)C(C)=O
inactive: activity, negative = inhibition [1] 31.9% | Potency [2] > 46 µM | Potency [3] > 46 µM | outcome [5] | outcome [6] | outcome [7] | outcome [8] | outcome [9] | outcome [10]

O=c1ccc2c(OCCCCc3ccccc3)c3ccoc3cc2o1
inactive: activity, negative = inhibition [1] 3.59% | Potency [3] > 46 µM

CN[C@H](CC(=O)O)C(=O)O
inactive: activity, negative = inhibition [1] 2.84% | Potency [3] > 46 µM

NC(N)=NC(N)=Nc1cccc(Cl)c1
inactive: activity, negative = inhibition [1] 15.9% | Potency [2] > 46 µM | Potency [3] > 46 µM | outcome [4]

C=CC[C@H](N)C(=O)O
inactive: activity, negative = inhibition [1] 7.83% | Potency [2] > 46 µM | Potency [3] > 46 µM | outcome [4]

Reference: PubChem BioAssay (NCATS)
